Data: the supplement of paper PMC13380429
Values without a mark were called inactive.

Test system: Vero E6 infected with SARS-CoV-2
Assay: inhibition of SARS-CoV-2 cytopathic effect; higher = more antiviral protection, active = above 15
Details: 48 h

Structure (SMILES) | inhibition of SARS-CoV-2 cytopathic effect (1 nM) | inhibition of SARS-CoV-2 cytopathic effect (8.33 nM) [%] | inhibition of SARS-CoV-2 cytopathic effect (100 nM) [%] | inhibition of SARS-CoV-2 cytopathic effect (833.33 nM) [%] | inhibition of SARS-CoV-2 cytopathic effect (10000 nM) [%]
CN(C)CCOC(c1ccccc1)c1ccccc1.Cn1c(=O)c2[nH]c(Cl)nc2n(C)c1=O [dimenhydrinate] | 1.11% | -2 | 0.95 | 0.58 | 0.68
CC(=O)O[C@@H]1CC[C@@]2(C)[C@@H](CC[C@]3(C)[C@@H]2C(=O)C=C2[C@@H]4[C@@H](C)[C@H](C)CC[C@]4(C)CC[C@]23C)[C@@]1(C)C(=O)O [acetyl-11-keto-beta-boswellic-acid] | -1.38% | -3.19 | -1.26 | -0.71 | -0.995
NC(Cc1ccc(I)cc1)C(=O)O (stereo in doubt) [4-iodo-L-phenylalanine] | 0.62% | -0.66 | 0.54 | 0.32 | -0.26
NCCCNCCSP(=O)(O)O [amifostine] | 5.31% | 3.29 | 4.42 | 1.87 | 3.86
O=C(O)CCCCCCCC(=O)O [azelaic-acid] | 24.2% (active) | 0.49 | -0.06 | 0.7 | -3.28
Cc1cn([C@H]2C[C@H](N=[N+]=[N-])[C@@H](CO)O2)c(=O)[nH]c1=O [zidovudine] | 3.53% | 3.15 | 6.14 | 2.68 | -0.41
